# The whole screen tested about 310,000 compounds, of which about 14,000 (4.5%) showed an effect of 50% or more. The effect is printed as a negative number. What follows is part of a selection rich in strong results, with near analogues and random picks from the rest.
# Molecular target: human ether-à-go-go-related gene (hERG) potassium channel (human, UniProt Q12809)
# Assay: primary screen, population patch clamp on CHO cells stably expressing hERG; higher = less effect of the substance
# 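Further: peak tail current of the secondary pulse compared with the same well before compound.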
# Sequence of human ether-à-go-go-related gene (hERG) potassium channel (Q12809 whole entry, looked up): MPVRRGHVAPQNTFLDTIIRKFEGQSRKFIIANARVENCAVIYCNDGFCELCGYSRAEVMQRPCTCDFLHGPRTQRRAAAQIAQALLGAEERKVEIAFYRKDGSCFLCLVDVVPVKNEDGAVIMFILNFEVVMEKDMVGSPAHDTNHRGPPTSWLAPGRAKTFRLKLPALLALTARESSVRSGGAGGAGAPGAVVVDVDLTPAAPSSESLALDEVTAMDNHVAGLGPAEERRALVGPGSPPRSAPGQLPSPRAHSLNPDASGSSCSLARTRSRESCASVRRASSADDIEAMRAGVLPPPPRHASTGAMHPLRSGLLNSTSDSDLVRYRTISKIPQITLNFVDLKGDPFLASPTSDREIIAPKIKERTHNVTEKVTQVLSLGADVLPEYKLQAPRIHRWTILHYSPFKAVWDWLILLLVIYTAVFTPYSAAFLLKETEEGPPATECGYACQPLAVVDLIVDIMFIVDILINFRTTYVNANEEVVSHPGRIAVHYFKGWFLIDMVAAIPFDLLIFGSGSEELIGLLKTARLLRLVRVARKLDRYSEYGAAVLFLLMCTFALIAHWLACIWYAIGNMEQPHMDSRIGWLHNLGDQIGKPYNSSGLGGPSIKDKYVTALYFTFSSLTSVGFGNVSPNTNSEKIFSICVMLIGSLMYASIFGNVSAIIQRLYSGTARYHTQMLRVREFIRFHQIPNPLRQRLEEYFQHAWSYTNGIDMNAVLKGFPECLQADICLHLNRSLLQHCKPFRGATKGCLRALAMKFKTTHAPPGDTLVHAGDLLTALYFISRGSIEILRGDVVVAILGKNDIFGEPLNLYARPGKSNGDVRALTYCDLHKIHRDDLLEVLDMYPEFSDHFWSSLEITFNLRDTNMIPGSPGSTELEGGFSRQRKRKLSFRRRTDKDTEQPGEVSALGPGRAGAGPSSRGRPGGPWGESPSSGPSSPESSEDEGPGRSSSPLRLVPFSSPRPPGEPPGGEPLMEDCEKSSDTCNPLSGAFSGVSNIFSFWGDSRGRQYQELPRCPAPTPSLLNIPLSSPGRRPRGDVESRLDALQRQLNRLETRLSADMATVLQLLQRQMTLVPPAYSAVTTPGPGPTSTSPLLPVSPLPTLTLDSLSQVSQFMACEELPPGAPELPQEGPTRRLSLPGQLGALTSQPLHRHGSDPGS
row,SMILES,"hERG current change (%, negative = inhibition) at 10uM"
1,O=C(Oc1ccc2ccccc2c1)c1cncc(Br)c1,-11.6%
2,N=c1c(C(=O)NCc2ccccc2)cc2c(=O)n3ccccc3nc2n1Cc1ccco1,-76.4%
3,Cc1cc(C)c(NC(=O)CSc2nnc(CNC(=O)c3ccccc3F)o2)c(C)c1,-6.38%
4,Cc1ccccc1CCN1CCCC(CN(C)CC(C)(C)C)C1 (stereo not shown),8.88%
5,O=C(COC(=O)c1ccc(S(=O)(=O)N2CCOCC2)cc1)NC1CCCCCCC1,12.2%
6,Cc1cc(C)c(C)c(OCCOCCNCc2ccccc2)c1.O=C(O)C(=O)O,-54.2%
7,Cc1nnc(SCC(=O)Nc2ccc(-c3nc4ccccc4s3)cc2)s1,23.4%
8,O=C(Nc1ncc(Cc2cccc(Cl)c2)s1)c1ccc([N+](=O)[O-])cc1,10.6%
9,O=C(CN1CCOCC1)Nc1ccccc1-c1ccccc1,4.15%
10,Cc1cc(C)cc(C(=O)N2CCC(CCC(=O)NC3CC3)CC2)c1,-2.09%
11,OCC1(Cc2ccc(Cl)cc2)CCN(CC2CC=CCC2)CC1 (stereo not shown),-76.7%
12,CC(C)Cn1nc(C(=O)Nc2cccc(S(=O)(=O)N3CCCC3)c2)c2ccccc2c1=O,-7.01%
13,Cc1ccc(S(=O)(=O)N2CCN(Cc3nc4sc5c(c4c(=O)[nH]3)CCCC5)CC2)cc1,-21.3%
14,COc1cc(C(=S)N2CCOCC2)ccc1OC(=O)c1cc([N+](=O)[O-])cc([N+](=O)[O-])c1,0.943%
15,CCOC(=O)C(CC)Sc1nc2c(c(=O)[nH]c(=O)n2C)n1CCc1ccccc1 (stereo not shown),-67.8%
16,CCCCCCCCN1C(=O)N(C)C(N(O)C(=O)NC)C1(C)C (stereo not shown),8.37%
17,Cc1ccccc1N/N=C/c1ccc(N2CCOCC2)cc1,-2.55%
18,N#Cc1ncccc1CCc1cccc(Cl)c1,-11.1%
19,COc1ccc(C(=O)C2CCCN(Cc3c(C)[nH]c4ccccc34)C2)c(OC)c1 (stereo not shown),-70.1%
20,Cc1cccc2cc(COC(=O)C(C)C)c(=O)[nH]c12,-69.3%

row,SMILES,"hERG current change (%, negative = inhibition) at 10uM"
1,CCOC(=O)[C@H]1[C@H]2COc3cc(OC)ccc3[C@@H]2N2C(=O)c3cc(OC)c(OC)cc3NC(=O)[C@@]12C,-2.44%
2,CSc1ccc(CN(C)C(C)C(=O)Nc2ccc(F)c(F)c2F)cc1 (stereo not shown),15.3%
3,Cc1oc(-c2cccc(F)c2)nc1CN1CCCN(C(=O)c2ccco2)CC1,-74.7%
4,CCOC(=O)c1[nH]c(C)c(C(=O)N2CCc3ccccc32)c1C,-12.6%
5,CCOC(=O)c1c(NC(=O)c2ccco2)sc2c1CCCC2,4.29%
6,Cc1cc(C)cc(-n2ncc3c2CCCC3NC(=O)CCN2Cc3ccccc3C2=O)c1 (stereo not shown),-54.3%
7,CCOc1ccc(Br)cc1C1C(C(=O)OC)=C(N)Oc2cc(N(C)C)ccc21 (stereo not shown),21.4%
8,Cc1nn(-c2ccccc2)c(C)c1CN(C)C(=O)c1ccc(S(=O)(=O)NCc2ccco2)cc1,-21.2%
9,Cn1c(COc2cccc3cccnc23)nnc1SCC(=O)O,9.13%
10,Cc1nc2sc(C)c(C)c2c(=O)[nH]1,13.7%
11,Cc1ccc(S(=O)(=O)CCC(=O)N2CCc3ccccc32)cc1,-16%
12,COc1ccc(S(=O)(=O)N2CCCC(C(=O)N3CCOCC3)C2)cc1Cl (stereo not shown),-14%
13,CCCCN(C)C(=O)C1CCN(Cc2cccnc2)CC1,9.71%
14,COc1ccc(/C=N/NC(=O)CC(=O)NC2CCCCC2)cc1,5.89%
15,COc1ccc(-c2nnnn2C(C)C)cc1,-0.893%
16,O=C(c1cccs1)N(Cc1cc2ccccc2[nH]c1=O)c1ccccc1,-11.8%
17,CCOC(=O)C1(CCOc2ccccc2)CCN(S(=O)(=O)N(C)C)CC1,-1.79%
18,COC(=O)CCCC(NC(=S)N1CC2C[C@@H](C1)Cn1c2cccc1=O)C(=O)OC (stereo partly shown),8.56%
19,CCCn1c(=O)c2c(nc3n2CC(C)CN3Cc2ccccc2)n(C)c1=O (stereo not shown),-39.4%
20,CCOC(=O)N1CCN(CC(O)COc2ccccc2[N+](=O)[O-])CC1.Cl (stereo not shown),-0.882%

row,SMILES,"hERG current change (%, negative = inhibition) at 10uM"
1,CCN1CCCC(CO)(Cc2ccccc2)C1 (stereo not shown),13.3%
2,CN(C(=O)/C=C/c1ccccc1)C1CCS(=O)(=O)C1 (stereo not shown),-0.518%
3,Cc1cc(C)c(OCCN2CC(C)OC(C)C2)c(Br)c1.O=C(O)C(=O)O (stereo not shown),-17.5%
4,CCCn1c2ccccc2c2cnn(CC(=O)N3CCOCC3)c(=O)c21,-13.7%
5,O=C(CSc1ncccn1)NCc1ccc(Cl)cc1,4.02%
6,Fc1cccc(Cl)c1CSc1ccc(-c2ccco2)nn1,1.19%
7,COc1ccc2[nH]cc(C(=O)CN3CCC(C)CC3)c2c1,-5.75%
8,CC1CCN(C(=O)C(C)OC(=O)CSc2ccc([N+](=O)[O-])cc2)CC1 (stereo not shown),-50.1%
9,Cc1ccc(C)c(-c2ccc(=O)n(Cc3cccc(Br)c3)n2)c1,10.7%
10,COc1cccc(COc2ccc3c(C)c(Cc4ccccc4)c(=O)oc3c2)c1,6.98%
11,O=C(NCC1CCCN(Cc2cccc(C(F)(F)F)c2)C1)c1ccc(F)cc1 (stereo not shown),-58.2%
12,CCOC(=O)c1c(NC(=S)Nc2ccccc2)sc2c1CCN(CCc1ccccc1)C2,-64.1%
13,CC1(c2nnc(Cc3ccccc3)o2)CC(c2cccnc2)=NO1 (stereo not shown),3.26%
14,CCOc1ccc(C(=O)C2CCN(C(=O)c3ccccc3C(=O)O)CC2)cc1,-5.42%
15,COc1cccc(NC(=S)N(CCCN2CCCC2)Cc2cccn2Cc2ccc(Cl)cc2)c1,-41.2%
16,CCN(CC)C(=O)C1CCCN(Cc2sccc2C)C1 (stereo not shown),11.6%
17,O=c1cc2c(nn1Cc1ccccc1)-c1ccccc1CC2,-17.6%
18,COc1ccc(C2CC(c3ccccc3)=NN2C(=O)CN2CCN(Cc3ccccc3)CC2)cc1 (stereo not shown),-31.2%

# Reference: publication PMC4336329 (PLoS ONE, 2015)
